Experimental data taken from PubChem BioAssay (NCATS).
Results filed as inconclusive are left out. Activity calls are given as the source filed them. Calls follow the shape of the dose curve; as a rule, active = well fitted inhibition curve with a large enough effect; inconclusive = small, poorly fitted or top-dose-only effect; inactive = flat fitted curve, though single readings scatter.

Tests used:
Assay in all cases: qHTS profiling for inhibitors of Plasmodium falciparum proliferation (AID 504749); also: nearly all actives have a fitted effect of over 60% in size
Conditions in all cases: P. falciparum in erythrocytes, SYBR Green DNA, 72 h; series mostly up to 28.7 µM
CP217 = tested on: CP217
Procedure, shortened: (§1)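 SYBR Green fluorescence of parasite DNA, read after lysis and overnight dark incubation, measured growth over 72 h in erythrocyte culture at 0.3% parasitemia and 2.5% hematocrit. Data normalised to DMSO and 0.29 uM artemisinin, with plate-drift correction.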

CP237 = tested on: CP237
Procedure, shortened: as §1

CP238 = tested on: CP238
Procedure, shortened: as §1

CP247 = tested on: CP247
Procedure, shortened: as §1

CP250 = tested on: CP250
Procedure, shortened: as §1

CP252 = tested on: CP252
Procedure, shortened: as §1

CP256 = tested on: CP256
Procedure, shortened: as §1

CP260 = tested on: CP260
Procedure, shortened: as §1

CP262 = tested on: CP262
Procedure, shortened: as §1

CP265 = tested on: CP265
Procedure, shortened: as §1

CP266 = tested on: CP266
Procedure, shortened: as §1

CP268 = tested on: CP268
Procedure, shortened: as §1

CP269 = tested on: CP269
Procedure, shortened: as §1

CP286 = tested on: CP286
Procedure, shortened: as §1

CP291 = tested on: CP291
Procedure, shortened: as §1

CP297 = tested on: CP297
Procedure, shortened: as §1

CP305 = tested on: CP305
Procedure, shortened: as §1

CP315 = tested on: CP315
Procedure, shortened: as §1

CP325 = tested on: CP325
Procedure, shortened: as §1

CP329 = tested on: CP329
Procedure, shortened: as §1

CP335 = tested on: CP335
Procedure, shortened: as §1

DFO2036 = tested on: DFO2036
Procedure, shortened: as §1

DIV14 = tested on: DIV14
Procedure, shortened: as §1

DIV17 = tested on: DIV17
Procedure, shortened: as §1

DIV30 = tested on: DIV30
Procedure, shortened: as §1

Dd2 = tested on: Dd2
Procedure, shortened: as §1

ECU = tested on: ECU
Procedure, shortened: as §1

FAB9 = tested on: FAB9
Procedure, shortened: as §1

GB4 = tested on: GB4
Procedure, shortened: as §1

HB3 = tested on: HB3
Procedure, shortened: as §1

ICS = tested on: ICS
Procedure, shortened: as §1

JCK = tested on: JCK
Procedure, shortened: as §1

N140 = tested on: N140
Procedure, shortened: as §1

P93_24 = tested on: P93_24
Procedure, shortened: as §1

P94_40 = tested on: P94_40
Procedure, shortened: as §1

PAD = tested on: PAD
Procedure, shortened: as §1

PC15 = tested on: PC15
Procedure, shortened: as §1

PC26 = tested on: PC26
Procedure, shortened: as §1

PC49 = tested on: PC49
Procedure, shortened: as §1

SC27B = tested on: SC27B
Procedure, shortened: as §1

TAB109 = tested on: TAB109
Procedure, shortened: as §1

TAB113 = tested on: TAB113
Procedure, shortened: as §1

TAB165 = tested on: TAB165
Procedure, shortened: as §1

W2 = tested on: W2
Procedure, shortened: as §1

Measured: Potency

C[C@@H](Cc1ccc(O)cc1)NC[C@@H](O)c1cc(O)cc(O)c1
inactive: CP217 | CP237 | CP238 | CP247 | CP250 | CP252 | CP256 | CP260 | CP262 | CP265 | CP266 | CP268 | CP269 | CP286 | CP291 | CP297 | CP305 | CP315 | CP325 | CP329 | CP335 | DFO2036 | DIV14 | DIV17 | DIV30 | Dd2 | ECU | FAB9 | GB4 | HB3 | ICS | JCK | N140 | P93_24 | P94_40 | PAD | PC15 | PC26 | PC49 | SC27B | TAB109 | TAB113 | TAB165 | W2
